These results are taken from PubChem BioAssay (Tox21).

“And” between values parts separate entries of the source, which are not always exact repeats. Identical values can stand only once. Records with an inconclusive call do not appear. Entries that show only a call come without a potency. A number with no mark means an inactive call. The source made the active and inactive calls. The call rests on the fitted dose curve.

The nature of this test: qHTS assay to identify small molecule agonists of H2AX - cell viability counter screen (AID 1224847). Further: top concentration of the series differs between compounds; nearly all actives have a fitted effect of over 30% in size. To be noted: CHO-K1 viability, CellTiter-Glo luminescence, 3 h; series mostly up to 154 µM; activity change, negative = cytotoxicity: at the top concentration. The text has this:
National Center for Advancing Translational Sciences [NCATS]
NIH Chemical Genomics Center [NCGC]
U.S. Environmental Protection Agency [EPA]
National Institutes of Environmental Health Sciences [NIEHS]
National Toxicology Program [NTP]
U.S. Food and Drug Administration [FDA]
HTRF phospho-H2AX (Ser139) assay (Cisbio Bioassays, US) enables the quantitative detection of the histone variant H2AX when phosphorylated on serine 139. When double-stranded DNA breaks, either by ionizing radiation or endogenous physiological processes, H2AX becomes phosphorylated at Ser139. This phospho-Ser139 serves as a sensitive biomarker for the detection of such breaks, localizing the site of DNA repair. So, HTRF phospho-H2AX Ser139 is a pertinent assay to study genome stability, the cell cycle, DNA repair, and it serves as a biomarker for cancer, and to understand aging. Wild type CHO-K1 cells were used to identify the inducers of Phospho-H2AX Ser 139 from the Tox21 compound collections. Also cytotoxicity of the Tox21 10K compound library against the CHO-K1 cell line was tested by measuring the cell viability using CellTiter-Glo assay (Promega, Madison, WI).
Tox21 Assay Protocol Summary:
The CHO-K1 cells suspended in culture medium containing 10% FBS were dispensed at 1000 cells/ 3 ul/well in 1536-well white wall/solid bottom plates (Greiner Bio-One North America, NC) using a Multidrop Combi (Thermo Fisher Scientific Inc., Waltham, MA). After the assay plates were incubated at 37C overnight, 23 nl of compounds at 15 concentrations (from 5-48 columns) or positive control (from 1 to 4 columns) were transferred to the assay plates using a Pintool station (Wako, San Diego, CA) into each well resulting in a final DMSO concentration of 0.76%. After 3hr incubation at 37C, 3 uL/well CellTiter-Glo luminescent cell viability reagent (Promega Corporation, Madison, WI) was added using a Flying Reagent Dispenser (FRD) (Aurora Discovery, CA). After incubation at room temperature for 30 min, the luminescence intensity was read using a ViewLux plate reader (PerkinElmer, Waltham, MA).
As to `O=S(=O)(O)c1ccc2ccccc2c1`, the Potency result was “inactive”.
On the same count and under the same terms, next, `CCCSc1ccc2nc(NC(=O)OC)[nH]c2c1`: “inactive”; `Fc1ccc(Br)cc1`: “inactive”.
For the molecule `CCCCCCCCCCCCc1ccccc1`, the Potency entry is “inactive”.
For the molecule `O=C(O)CC(C(=O)O)C(CC(=O)O)C(=O)O` (stereo not given), the Potency entry is “inactive”.
With `CCN(CC)CCCC(C)Nc1ccnc2cc(Cl)ccc12` (stereo not given), the activity change, negative = cytotoxicity was 0.575% [at 14 µM] and -2.97% [at 31.6 µM].
As to `OCCOCCN1CCN(C2=Nc3ccccc3Sc3ccccc32)CC1`, the Potency entry was “inactive”.
In the case of `CC(c1cc2ccccc2s1)N(O)C(N)=O` (stereo not given), the Potency result is “inactive”.
As to `O=C(O)c1ccc2c(c1)C(=O)OC2=O`, the Potency result was “inactive”.
With `CCC(O)OCCCOC` (stereo not given), the Potency entry was “inactive”.
On the same count and under the same terms, under `Cc1occc(=O)c1O` stands “inactive”.
On the same count and under the same terms, under `C=CCOC(=O)c1ccccc1C(=O)OCC=C` stands “inactive”.
Same read-out and setting: next, `C=CCNC(N)=S`: “inactive”; `CCCC(C)=O`: “inactive”; `O=c1[nH]c(=O)n([C@H]2C[C@H](O)[C@@H](CO)O2)cc1Br`: “inactive”.
Take `O=C=NCCCCCCN=C=O`: the Potency entry was “inactive”.
On the same count and under the same terms, under `CC(=O)Nc1cccc(O)c1` stands “inactive”.
Turning to `N[C@@H](Cc1cc(I)c(Oc2cc(I)c(O)c(I)c2)c(I)c1)C(=O)O`, the Potency result was “inactive”.
As for `CN(C)CCCN`, the Potency result is “inactive”.
Same read-out and setting: next, `CC(=O)Nc1ccccc1`: “inactive”; `C[C@H]1C[C@H]2[C@@H]3CCC4=CC(=O)C=C[C@]4(C)[C@@]3(F)[C@@H](O)C[C@]2(C)[C@@]1(O)C(=O)CO`: “inactive”; `CC(C)(N)CO`: “inactive”.
For `Cc1cnc(C(=O)NCCc2ccc(S(=O)(=O)NC(=O)NC3CCCCC3)cc2)cn1`, the Potency result is “inactive”.
For the molecule `CCOC(=O)NNc1nncc2ccccc12`, the Potency result was “inactive”.
For `CN(C)CCOCCN(C)C`, the Potency entry was “inactive”.
As for `CCCCC(CC)CO` (stereo not given), the “activity change, negative = cytotoxicity” value was -0.218%.
As for `Cc1cccc(O)c1`, the Potency entry is “inactive”.
Take `CC(=O)CC(=O)Nc1ccccc1`: the Potency entry was “inactive”.
Still for that read-out and setting: under `O=C(O)CCCCCCCCCCC(=O)O` stands “inactive”.
Consider `CCCCOC(=O)COc1ccc(Cl)cc1Cl`, for which the Potency result was “inactive”.
The same measure, in the same setting: next, `CCCCCC1=CCCC1=O`: “inactive”; `OCCOCCOCCO`: “inactive”; `ON=C1CCCCC1`: “inactive”.
Turning to `Oc1cccc2ccccc12`, the “activity change, negative = cytotoxicity” value was -0.443%.
For `Cc1ccc(N(C)C)cc1`, the Potency entry is “inactive”.
The same measure, in the same setting: under `O=C(OCCOCCOC(=O)c1ccccc1)c1ccccc1` stands “inactive”.
The same measure, in the same setting: next, `OCc1cccnc1`: “inactive”.
On the same count and under the same terms, next, `C=C(C)C(=O)O[C@H]1C[C@@H]2CC[C@@]1(C)C2(C)C`: “inactive”; `O=C1CCC(N2C(=O)c3ccccc3C2=O)C(=O)N1` (stereo not given): “inactive”; `O=C(CC(C(=O)OC1CCCCC1)S(=O)(=O)O)OC1CCCCC1` (stereo not given): “inactive”.
